Screens from PubChem BioAssay.
Rv3671c inh: inhibitors of M. tuberculosis serine protease Rv3671c; P9WHR9; inhibition, % at 5.96 µM; AID 2606; 320,000 tested, 0.048% active; in the data active = inhibition above about 38%;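 also: extracellular domain of Rv3671c used as enzyme; 0% = enzyme with DMSO and 100% = no enzyme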
RecA splice inh: Mtb RecA intein splicing inhibition | P9WHJ3 | cell-free RecA intein splicing, fluorescence | inhibition, % (test concentration not listed) | 290,000 tested, 0.75% active; in the data active = inhibition above about 30%; inconclusive = no clear call, values can overlap the other calls;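 also: 0% = vehicle wells and 100% = reference inhibitor control wells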
Mtb UGM inh: blocks M. tuberculosis UGM enzyme; P9WIQ1; inhibition, % at 10 µM; AID 504406; 320,000 tested, 0.06% active; purified UGM, fluorescence polarization probe displacement; in the data active = inhibition above about 10%, passing the limit was not always enough; inconclusive = no clear call, values can overlap the other calls
Target sequence (P9WIQ1 whole entry, looked up): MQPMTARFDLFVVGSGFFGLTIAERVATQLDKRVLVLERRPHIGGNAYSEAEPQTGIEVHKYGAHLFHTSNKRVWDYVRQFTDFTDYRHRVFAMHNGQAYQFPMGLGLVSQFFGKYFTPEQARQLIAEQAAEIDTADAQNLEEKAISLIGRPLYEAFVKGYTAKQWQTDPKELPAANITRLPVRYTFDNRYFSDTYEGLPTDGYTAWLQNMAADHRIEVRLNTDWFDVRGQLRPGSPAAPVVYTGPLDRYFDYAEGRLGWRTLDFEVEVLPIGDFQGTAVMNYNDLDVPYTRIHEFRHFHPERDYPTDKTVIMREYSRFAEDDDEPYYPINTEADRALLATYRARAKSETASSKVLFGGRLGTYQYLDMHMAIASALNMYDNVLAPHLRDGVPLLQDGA
FadD28 binding: blocks FadD28 binding to the bisubstrate probe; fluorescence polarization; inhibition, % at 12.5 µM; 360,000 tested, 0.22% active; AID 588549; in the data active = inhibition above about 8.5%, passing the limit was not always enough; inconclusive = no clear call, values can overlap the other calls
Y pestis TopoI: inhibitors of Yersinia pestis topoisomerase I | Y. pestis Topo-I cleavage product accumulation, plate reader | activity, % at 10 µM | 360,000 tested, 0.064% active; in the data active = activity above about 50%, passing the limit was not always enough; inconclusive = no clear call, values can overlap the other calls
Mtb BioA inh: BioA (M. tuberculosis) enzyme inhibition. purified M. tuberculosis BioA enzyme, plate reader. inhibition, % at 9.99 µM. 360,000 tested, 0.096% active. AID 602481; in the data active = inhibition above about 40%; inconclusive = no clear call, values can overlap the other calls
* hit, by the source's call; u = inconclusive; x = not tested or not shown. Compounds with a hit are over-represented: about 0.82% of the library has one in this group of screens.

SMILES	Rv3671c inh	RecA splice inh	Mtb UGM inh	FadD28 binding	Y pestis TopoI	Mtb BioA inh
CN(C(=O)c1ccc(S(=O)(=O)c2cccc(Cl)c2)c([N+](=O)[O-])c1)C1CCCCC1	-1.0	35.4*	1.0	-2.3	6.9	-1.0
COc1ccc(CCNc2cc(N3CCN(C(=O)c4ccc(C)cc4)CC3)ccc2[N+](=O)[O-])cc1OC	42.6*	-3.5	-1.7	x	x	x
CCC(=O)N1C[C@@H](C)[C@H](OC)CN(C)C(=O)c2ccc(NC(=O)C3CC3)cc2OC[C@@H]1C	x	x	x	x	x	-0.4
Cc1ccc(C)c(C(=O)CN2C(=O)NC3(CCCCCCC3)C2=O)c1	-4.5	4.4	-0.4	-0.7	4.1	-0.1
C[C@H](CO)N1C[C@H](C)[C@@H](CN(C)C(=O)Cc2ccccn2)Oc2ncc(-c3cncnc3)cc2C1=O	x	x	x	x	x	0.2
CO[C@@H]1CN(C)C(=O)c2cc(C#N)ccc2OCC[C@@H]2CC[C@@H](OC)[C@@H](CN(C)C(=O)[C@H]1C)O2	x	x	x	x	x	0.5
COCCNC(=O)Cn1cc(C=C2C(=O)NC(=O)NC2=O)c2ccccc21	1.5	-0.3	41.8*	-0.4	-1.1	-1.1
N#CCC(=O)N/N=C/c1cn(Cc2ccccc2C#N)c2ccccc12	-6.0	x	-1.3	-1.2	-1.8	-1.1
O=c1ccc2cc3c([nH]c4ccc(Br)cc43)oc-2c1O	-15.0	19.5	3.4	21.5*	-36.4	2.7
CCCCCC(O)CCCC(=O)O (centres undefined)	x	x	x	-0.5	0.5	-0.2
Cc1cc(C(=O)CCl)c(C)n1CCc1ccccc1	4.6	40.2*	-0.7	x	x	x
COc1ccc(CNc2ncnc3c2[nH]c2ccccc23)cc1	-1.1	5.8	0.3	-3.4	-12.3	11.4
CCN(CC)C(=O)CSc1nnc(COc2ccc(OC)cc2)n1N	-5.1	-4.4	0.7	-0.9	4.1	x
Cc1ccc(S(=O)(=O)Oc2ccccc2/C=N/O)cc1	-5.2	0.0	1.8	-4.0	4.1	-1.3
O=C(C[C@H]1C[C@@H]2c3cc(NC(=O)c4cccnc4)ccc3O[C@@H]2[C@@H](CO)O1)NC1CCCCC1	x	x	x	x	x	39.4
COc1ccc(-n2c(O)c(/C=C3\C=Nc4ccc(Br)cc43)c(=O)[nH]c2=O)cc1	-14.2	4.4	40.6*	-1.7	8.3	-3.4
CN(C(=O)c1cc(COc2c(F)cccc2F)on1)C1CCOC1 (centres undefined)	0.2	1.6	-0.2	-0.5	6.0	0.1
Cc1ccc(C(C[N+](=O)[O-])c2c(-c3ccccc3O)[nH][nH]c2=O)cc1 (centres undefined)	-29.6	52.7*	2.0	-32.8	-5.1	x
CCCCn1c2nc3ccccc3nc2c2c(=O)n(-c3ccccc3)cnc21	0.1	1.0	2.5	-1.0	5.3	-1.5
Cc1[nH]nc2c1C(c1ccc(F)cc1)C(C#N)=C(N)O2 (centres undefined)	-4.2	x	1.5	-3.1	-7.8	-0.9
COc1cccc(CNC(=O)C[C@@H]2C=C[C@@H](NC(C)=O)[C@H](CO)O2)c1	x	x	x	x	x	-1.4
O=Nc1c(O)ccc2cc(S(=O)(=O)O)ccc12	x	x	x	-2.1	1.5	-2.2
CCN1CCN(Cc2ccc(NC(=O)c3cc(NC(=O)c4cc(-c5ccc(OC)cc5)n[nH]4)cc(OC)c3)cc2C(F)(F)F)CC1	-210.4	18.7	1.3	66.7*	-6.5	-0.5
O=C(O)c1ccc(-c2ccc(/C=N/Nc3ccc([N+](=O)[O-])cc3)o2)cc1	0.6	-21.4	-3.6	-0.1	-16.5	x
Oc1ccc2ccccc2c1-c1sc(Nc2ccccc2)n[n+]1-c1ccc(F)cc1	1.7	1.4	6.3	1.2	99.4*	-0.2
SMILES	Rv3671c inh	RecA splice inh	Mtb UGM inh	FadD28 binding	Y pestis TopoI	Mtb BioA inh
CCN1C(=O)c2cccc3c(N)ccc(c23)C1=O	23.3	-190.1	36.8*	-4.3	-4.6	-33.4
Cc1cc(C)c(S(=O)(=O)n2c([N+](=O)[O-])cnc2C)cc1C	1.7	-1.1	10.0*	-2.2	-4.2	x
COc1ccc(NC(=O)N[C@H]2CC[C@@H](CCn3cc(-c4ccccn4)nn3)O[C@@H]2CO)cc1	x	x	x	x	x	-1.4
COc1ccc(/C=C2/NC(=O)N(CC(=O)Nc3cccc(C)c3)C2=O)cc1O	-2.8	0.0	1.2	18.1*	-8.5	3.8
Cc1[nH]nc2c1C(C1CC=CCC1)C(C#N)=C(N)O2 (centres undefined)	-0.9	x	-0.2	-4.9	0.4	-0.1
CCOC(=O)Cc1csc(SCC(=O)Nc2cc(Cl)ccc2Oc2ccccc2)n1	-7.5	7.8	-0.4	-1.3	67.7*	x
CCN1C(=O)C(NC(C)=O)c2cc(OC)ccc21 (centres undefined)	-0.8	-3.4	2.3	-1.3	3.1	-1.2
Cc1ccc(S[C@@H](CCN2CC[C@H](C)CCC2=O)c2ccccc2)cc1	-1.2	30.3*	0.8	-13.4	34.6	0.4
CCCCCCCCCCCCCCCC(O)C[N+](C)(C)CCO (centres undefined)	x	x	x	34.8*	-33.8	x
COc1cc(C(O)c2nc3ccccc3s2)cc(OC)c1OC (centres undefined)	-3.2	0.3	1.2	24.3*	-5.6	2.3
O=C(CN1C(=O)NC2(CCCc3ccccc32)C1=O)c1ccc(Br)cc1 (centres undefined)	-1.2	6.6	-1.2	17.2*	13.8	-1.6
Cc1ccc(C(=O)N/N=C/c2ccc(OC(=O)c3ccccc3Cl)cc2)cn1	-82.1	11.2	0.7	-3.4	34.9	-3.6
Cc1ccc(S(=O)(=O)/N=C2/NC(=O)/C(=C/c3cc([N+](=O)[O-])ccc3O)S2)cc1	6.9	-3.3	-6.1	33.2*	-14.5	0.4
CN1C=C/C(=C\c2cc[n+](C)c3ccccc23)c2ccccc21	x	70.6*	x	-1.0	-34.0	5.8
COc1ccc(NC(=O)N(C)C[C@H]2OCCCC[C@H](C)Oc3ccc(NC(=O)CCCN(C)C)cc3C(=O)N([C@H](C)CO)C[C@@H]2C)cc1	x	x	x	x	x	0.1
COc1ccc(C2C(C#N)=C(N)SC(N)=C2C#N)cc1OC	-11.0	0.1	-1.1	-2.4	-4.4	42.6*
CC(=O)[C@@]1(O)Cc2c(O)c3c(c(O)c2[C@H](O[C@H]2C[C@H](N)[C@H](O)[C@H](C)O2)C1)C(=O)c1ccccc1C3=O	x	x	x	74.2*	-34.6	-93.9
Cc1ccc(CNC(=O)C(Cc2ccccc2)NS(=O)(=O)c2ccc(Br)s2)cc1 (centres undefined)	-6.1	6.5	-0.3	49.8*	-2.7	x
O=C(NC1CCCC1)c1sc(=S)n2c1[nH]c(=O)c1ccccc12	4.0	-98.3	0.5	28.8*	7.0	-2.3
C[C@H](CO)N1C[C@H](C)[C@H](CN(C)S(=O)(=O)c2ccc(F)cc2)Oc2c(NS(=O)(=O)c3ccccc3)cccc2C1=O	x	x	x	x	x	-2.3
O=C1OC[C@@H](c2ccccc2)n2cc(/C=C/c3ccccc3)cc21	x	x	x	x	x	-2.1
Cc1c2ccccc2cc[n+]1CCCS(=O)(=O)[O-]	0.5	-0.2	-1.3	-1.7	-1.5	x
Cc1ccc(S(=O)(=O)/N=C2/NC(=O)/C(=C\c3ccco3)S2)cc1	-2.1	x	1.1	11.9*	-1.7	-2.4
